Source: PubChem BioAssay (EPA / NIEHS)
Results filed as inconclusive are left out. The source made the active and inactive calls. Rule for the calls, unless noted: active = hit-call score of the fitted dose curve at least 0.9, where 1 is the maximum; inactive = score below 0.9.

What was measured:
[1] = molecular target: Nuclear respiratory factor 1 (Homo sapiens) (UniProt Q16656); assay: ATG_NRF1_CIS: Attagene CIS-FACTORIAL HepG2 Assay for human Nuclear Respiratory Factor 1 (NRF1) Orphan Gene (AID 2282987); details: HepG2 NRF1 cis-element reporter, Attagene multiplex; actives raise or lower the signal
Nuclear respiratory factor 1 (Homo sapiens), sequence (Q16656 whole entry, looked up): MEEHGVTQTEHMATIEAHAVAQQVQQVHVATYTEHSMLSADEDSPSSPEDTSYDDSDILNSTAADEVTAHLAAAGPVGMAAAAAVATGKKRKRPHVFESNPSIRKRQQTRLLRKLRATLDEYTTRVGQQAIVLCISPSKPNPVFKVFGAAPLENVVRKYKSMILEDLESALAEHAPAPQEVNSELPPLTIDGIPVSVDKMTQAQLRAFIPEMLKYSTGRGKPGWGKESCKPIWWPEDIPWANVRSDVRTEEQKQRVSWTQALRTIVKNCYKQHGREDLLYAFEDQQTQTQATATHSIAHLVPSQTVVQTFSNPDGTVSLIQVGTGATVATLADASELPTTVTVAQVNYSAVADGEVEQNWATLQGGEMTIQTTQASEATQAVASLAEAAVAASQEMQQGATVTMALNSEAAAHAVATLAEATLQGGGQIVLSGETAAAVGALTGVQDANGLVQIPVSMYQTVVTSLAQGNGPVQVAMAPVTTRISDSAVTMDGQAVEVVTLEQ
How it was run: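 Measured: fluorescent reporter-specific RT-PCR products from transfected HepG2 cells, separated by capillary electrophoresis. Exposure lasted 24 h. Analysis used bidirectional curve fitting with DMSO as negative control.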

[2] = ATG_NFI_CIS: Attagene CIS-FACTORIAL HepG2 Assay for human Nuclear Factor I (NFI) (AID 2282989); details: HepG2 cis-regulatory reporter, NFI response element transcription; actives raise or lower the signal
How it was run: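 After transient transfection of HepG2 with cis-promoter reporter constructs and 24 h dosing, RNA is reverse-transcribed, amplified, 6-FAM end-labelled and HpaI-digested before capillary analysis. Bidirectional curve fitting against DMSO.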

[3] = molecular target: Myc proto-oncogene protein (Homo sapiens) (UniProt P01106); assay: ATG_Myc_CIS: Attagene CIS-FACTORIAL HepG2 Assay for human Myelocytomatosis (Myc) Proto-Oncogene Transcription Factor (AID 2282990); details: HepG2, Attagene cis-reporter transcription factor activity; actives raise or lower the signal
Myc proto-oncogene protein (Homo sapiens), sequence (P01106 whole entry, looked up): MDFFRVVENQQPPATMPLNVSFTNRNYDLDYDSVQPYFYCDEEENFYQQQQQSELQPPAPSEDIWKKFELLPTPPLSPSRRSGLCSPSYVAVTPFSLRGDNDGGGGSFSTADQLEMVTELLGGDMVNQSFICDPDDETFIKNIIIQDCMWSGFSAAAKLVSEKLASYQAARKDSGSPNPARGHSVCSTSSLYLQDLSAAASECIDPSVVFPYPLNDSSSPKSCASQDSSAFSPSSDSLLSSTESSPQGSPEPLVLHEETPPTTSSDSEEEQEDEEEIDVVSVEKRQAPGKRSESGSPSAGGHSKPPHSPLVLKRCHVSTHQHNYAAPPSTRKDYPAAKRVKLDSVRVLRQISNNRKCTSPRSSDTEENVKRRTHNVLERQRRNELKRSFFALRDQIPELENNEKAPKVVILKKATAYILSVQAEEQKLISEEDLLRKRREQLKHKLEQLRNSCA
How it was run: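 Multiplexed cis-reporter transcription in HepG2 cells after 24 h chemical treatment. Reporter mRNA measured by RT-PCR and capillary electrophoresis fluorescence; activity fitted bidirectionally against DMSO control.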

[4] = ATG_NF_kB_CIS: Attagene CIS-FACTORIAL HepG2 Assay for human Nuclear Factor Kappa B (NF-kB) (AID 2282991); details: HepG2 Attagene cis-factorial NF-kB reporter mRNA; actives raise or lower the signal
How it was run: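 Fluorescence of labelled RT-PCR products separated by capillary electrophoresis gives reporter mRNA levels from transfected HepG2 cells exposed 24 h; values are fitted in both directions relative to DMSO.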

[5] = ATG_NRF2_ARE_CIS: Attagene CIS-FACTORIAL HepG2 Assay for human Nuclear Factor Erythroid 2 Related Factor 2 (NFR2) response to Antioxidant Response Elements (ARE) (AID 2282992); details: HepG2 Attagene ARE/NRF2 reporter, transcription factor activity; actives raise or lower the signal
How it was run: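 Transient MRTU transfection of HepG2; 24 h compound exposure; TriZol RNA, RT with oligo(dT), PCR, 6-FAM primer extension, HpaI cut, CE. Bidirectional fit vs DMSO.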

[6] = ATG_Oct_MLP_CIS: Attagene CIS-FACTORIAL HepG2 Assay for human Octamer-Binding Transcription Factor (Oct) (AID 2282993); details: HepG2 Attagene cis-factorial Oct reporter, mRNA; actives raise or lower the signal
How it was run: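 Cells of the HepG2 line express promoter-controlled reporter sequences whose mRNA levels, after 24 h treatment, are measured by RT-PCR and capillary electrophoresis. Increases and decreases are scored relative to DMSO.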

[7] = molecular target: Cellular tumor antigen p53 (Homo sapiens) (UniProt P04637); assay: ATG_p53_CIS: Attagene CIS-FACTORIAL HepG2 Assay for human p53 Transcription Factor (AID 2282994); details: HepG2 p53 cis-element reporter, Attagene mRNA; actives raise or lower the signal
Cellular tumor antigen p53 (Homo sapiens), sequence (P04637 whole entry, looked up): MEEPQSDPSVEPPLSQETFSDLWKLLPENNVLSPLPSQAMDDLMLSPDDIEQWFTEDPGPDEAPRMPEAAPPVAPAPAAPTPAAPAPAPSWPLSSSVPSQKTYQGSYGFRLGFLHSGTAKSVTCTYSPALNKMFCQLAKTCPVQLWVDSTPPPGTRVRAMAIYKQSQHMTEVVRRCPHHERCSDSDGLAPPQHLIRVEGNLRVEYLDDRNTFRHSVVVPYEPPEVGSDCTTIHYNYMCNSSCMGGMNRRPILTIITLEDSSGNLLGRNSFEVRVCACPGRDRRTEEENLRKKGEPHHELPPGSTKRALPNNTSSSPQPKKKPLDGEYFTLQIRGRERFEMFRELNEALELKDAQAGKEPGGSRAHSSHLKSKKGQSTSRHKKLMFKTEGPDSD
How it was run: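 HepG2, transient MRTU transfection (cis promoter elements, endogenous TFs); 24 h dosing; RNA isolation, RT-PCR, 6-FAM primer extension, HpaI digest, CE fluorescence; bidirectional fit vs DMSO.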

[8] = BSK_3C_TissueFactor: BioMAP Diversity Plus: 3C Assay for Tissue Factor Biomarker Activity (AID 2282997); details: BioMAP 3C HUVEC, tissue factor biomarker readout; actives raise or lower the signal
How it was run: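 Values derive from bidirectional curve fitting against DMSO of Tissue Factor ELISA signals, taken 24 h after dosing primary human umbilical vein endothelial cells.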

[9] = BSK_3C_uPAR: BioMAP Diversity Plus: 3C Assay for Urokinase-type plasminogen activator receptor (uPAR) Biomarker Activity (AID 2282998); details: BioMAP 3C HUVEC, uPAR biomarker ELISA; actives raise or lower the signal
How it was run: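 Endothelial primary cells of human umbilical vein origin received test chemical; 24 h later uPAR was assayed by ELISA. Fitting was bidirectional, DMSO as negative control.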

[10] = BSK_3C_VCAM1: BioMAP Diversity Plus: 3C Assay for Vascular cell adhesion molecule 1 (VCAM1) Biomarker Activity (AID 2282999); details: BioMAP 3C HUVEC, VCAM1 ELISA, cytokine-stimulated; actives raise or lower the signal
How it was run: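 Human umbilical vein endothelial cells were dosed with compound for 24 h, after which cell-surface VCAM-1 was quantified by ELISA. Bidirectional curve fitting used DMSO as negative control and activity baseline.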

[11] = BSK_4H_Eotaxin3: BioMAP Diversity Plus: 4H Assay for Eotaxin 3 Biomarker Activity (AID 2283000); details: primary human endothelial cells (HUVEC); actives raise or lower the signal;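 note: CCL26 protein level quantified by ELISA in parallel with SRB cytotoxicity check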
How it was run: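 Endothelial primary cells (human umbilical vein) exposed to compound for 24 h. ELISA detection of Eotaxin-3.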

[12] = molecular target: human Peroxisome Proliferator-activated Receptor alpha (PPARa), PPARA (gene 5465) (UniProt Q07869); assay: ATG_PPARa_TRANS: Attagene TRANS-FACTORIAL HepG2 Assay for human Peroxisome Proliferator-activated Receptor alpha (PPARa) (AID 2283001; active = hit-call score of the fitted dose curve at least 0.9, where 1 is the maximum;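 for AC50: potency for gain of reporter signal over DMSO so agonist or activator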)
human Peroxisome Proliferator-activated Receptor alpha (PPARa), PPARA (gene 5465), sequence (Q07869 whole entry, looked up, the tested form may be a part): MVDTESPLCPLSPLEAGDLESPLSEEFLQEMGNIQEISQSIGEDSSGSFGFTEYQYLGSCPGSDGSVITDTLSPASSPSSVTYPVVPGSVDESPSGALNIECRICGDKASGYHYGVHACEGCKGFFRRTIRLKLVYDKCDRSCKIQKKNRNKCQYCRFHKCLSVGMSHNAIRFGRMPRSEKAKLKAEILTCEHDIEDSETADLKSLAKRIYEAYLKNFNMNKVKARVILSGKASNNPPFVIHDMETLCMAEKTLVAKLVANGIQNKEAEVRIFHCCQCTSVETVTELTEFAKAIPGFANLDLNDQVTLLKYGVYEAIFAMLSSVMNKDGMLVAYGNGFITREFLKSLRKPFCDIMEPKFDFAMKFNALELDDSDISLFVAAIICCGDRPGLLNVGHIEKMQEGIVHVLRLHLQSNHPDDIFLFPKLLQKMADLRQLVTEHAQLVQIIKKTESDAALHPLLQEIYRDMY
How it was run: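 HepG2 cells transiently transfected with multiplexed GAL4-UAS reporter units and chimeric NR-Gal4 constructs were dosed for 24 h. Reporter mRNA was measured by RT-PCR with fluorescent labelling and capillary electrophoresis; gain of signal fitted against DMSO.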

[13] = read-out: Intercellular Adhesion Molecule 1 (ICAM1), ICAM1 (gene 3383); assay: BSK_3C_ICAM1: BioMAP Diversity Plus: 3C Assay for Intercellular Adhesion Molecule 1 (ICAM1) Biomarker Activity (AID 2283003); details: primary human endothelial cells (HUVEC); actives raise or lower the signal
How it was run: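 Human vascular endothelial primary cells, 3C conditions, 24 h treatment. ICAM-1 by ELISA.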

[14] = molecular target: human Retinoic Acid Receptor beta (RARb), RARB (gene 5915) (UniProt P10826); assay: ATG_RARb_TRANS: Attagene TRANS-FACTORIAL HepG2 Assay for human Retinoic Acid Receptor beta (AID 2283004; active = hit-call score of the fitted dose curve at least 0.9, where 1 is the maximum)
human Retinoic Acid Receptor beta (RARb), RARB (gene 5915), sequence (P10826 whole entry, looked up, the tested form may be a part): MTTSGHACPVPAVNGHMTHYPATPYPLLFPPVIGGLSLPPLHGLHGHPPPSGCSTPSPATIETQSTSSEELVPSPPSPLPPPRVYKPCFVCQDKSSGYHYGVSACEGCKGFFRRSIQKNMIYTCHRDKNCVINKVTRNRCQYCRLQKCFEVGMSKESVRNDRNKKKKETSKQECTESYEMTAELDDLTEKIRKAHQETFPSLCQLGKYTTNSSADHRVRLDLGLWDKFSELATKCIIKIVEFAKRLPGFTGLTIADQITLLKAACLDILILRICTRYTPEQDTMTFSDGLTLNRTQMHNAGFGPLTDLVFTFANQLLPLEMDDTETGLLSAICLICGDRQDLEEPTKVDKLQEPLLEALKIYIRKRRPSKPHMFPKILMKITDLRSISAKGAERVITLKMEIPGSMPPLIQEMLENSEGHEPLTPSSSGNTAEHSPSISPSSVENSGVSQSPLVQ
How it was run: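 HepG2, transient MRTU transfection, NR–Gal4 chimera, 24 h treatment; RT-PCR plus CE fluorescence detection of reporter mRNA; gain of signal vs DMSO.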

[15] = molecular target: Retinoic acid receptor alpha (Homo sapiens) (UniProt P10276); assay: ATG_RARa_TRANS: Attagene TRANS-FACTORIAL HepG2 Assay for human Retinoic Acid Receptor alpha (RARa) (AID 2283005; active = hit-call score of the fitted dose curve at least 0.9, where 1 is the maximum)
Retinoic acid receptor alpha (Homo sapiens), sequence (P10276 whole entry, looked up, the tested form may be a part): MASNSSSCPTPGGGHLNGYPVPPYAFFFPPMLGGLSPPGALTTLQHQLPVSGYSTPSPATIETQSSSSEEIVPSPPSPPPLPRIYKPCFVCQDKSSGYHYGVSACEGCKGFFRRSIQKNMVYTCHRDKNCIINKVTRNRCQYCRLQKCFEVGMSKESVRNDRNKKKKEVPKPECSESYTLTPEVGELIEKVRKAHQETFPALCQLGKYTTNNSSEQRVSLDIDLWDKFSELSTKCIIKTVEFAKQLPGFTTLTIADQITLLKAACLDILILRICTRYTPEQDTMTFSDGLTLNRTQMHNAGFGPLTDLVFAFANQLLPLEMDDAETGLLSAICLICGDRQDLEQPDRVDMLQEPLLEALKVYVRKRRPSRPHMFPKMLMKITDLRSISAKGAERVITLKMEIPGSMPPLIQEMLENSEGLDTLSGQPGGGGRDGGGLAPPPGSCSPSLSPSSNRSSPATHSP
How it was run: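 HepG2 cells transiently transfected with multiple reporter units expressing chimeric RARα-GAL4 fusion, with GAL4-UAS-driven reporters. After 24 h compound exposure, reporter mRNA induction quantified by RT-PCR and capillary electrophoresis with fluorescent labeling; gain-of-signal fitted relative to DMSO control.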

[16] = BSK_3C_Proliferation: Cell Proliferation Assessment in the BioMAP Diversity Plus: 3C Assay (AID 2283006); details: primary human endothelial cells (HUVEC)
How it was run: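 Proliferation of human vascular endothelial primary cells after 48 h dosing, quantified as SRB-stained protein at 560 nm relative to DMSO.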

[17] = molecular target: Peroxisome proliferator-activated receptor gamma (Homo sapiens) (UniProt P37231); assay: ATG_PPARg_TRANS: Attagene TRANS-FACTORIAL HepG2 Assay for human Peroxisome Proliferator-activated Receptor-gamma (PPARg) (AID 2283007; active = hit-call score of the fitted dose curve at least 0.9, where 1 is the maximum)
Peroxisome proliferator-activated receptor gamma (Homo sapiens), sequence (P37231 whole entry, looked up): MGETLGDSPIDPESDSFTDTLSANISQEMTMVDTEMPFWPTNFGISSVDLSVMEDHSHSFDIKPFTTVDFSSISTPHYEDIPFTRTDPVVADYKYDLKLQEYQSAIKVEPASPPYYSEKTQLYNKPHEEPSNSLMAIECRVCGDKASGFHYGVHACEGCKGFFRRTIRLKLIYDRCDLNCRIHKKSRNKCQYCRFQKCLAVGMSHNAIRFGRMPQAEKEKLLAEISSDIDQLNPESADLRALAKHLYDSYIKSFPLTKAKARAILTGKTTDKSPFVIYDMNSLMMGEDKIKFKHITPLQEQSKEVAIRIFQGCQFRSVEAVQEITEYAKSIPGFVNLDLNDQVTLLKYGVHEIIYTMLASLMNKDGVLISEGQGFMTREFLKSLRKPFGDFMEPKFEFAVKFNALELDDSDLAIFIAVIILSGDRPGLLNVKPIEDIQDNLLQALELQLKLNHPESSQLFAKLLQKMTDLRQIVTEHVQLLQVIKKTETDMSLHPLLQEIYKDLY
How it was run: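 Twenty-four hours after chemical dosing of transiently transfected HepG2 cells, isolated RNA was converted to cDNA, reporter sequences amplified and 6-FAM-labelled, then HpaI-digested and analysed by capillary electrophoresis. Signal increase against DMSO was fitted.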

[18] = molecular target: Nuclear receptor subfamily 1 group I member 2 (Homo sapiens) (UniProt O75469); assay: ATG_PXR_TRANS: Attagene TRANS-FACTORIAL HepG2 Assay for human Pregnane X Receptor (PXR) (AID 2283008; active = hit-call score of the fitted dose curve at least 0.9, where 1 is the maximum)
Nuclear receptor subfamily 1 group I member 2 (Homo sapiens), sequence (O75469 whole entry, looked up, the tested form may be a part): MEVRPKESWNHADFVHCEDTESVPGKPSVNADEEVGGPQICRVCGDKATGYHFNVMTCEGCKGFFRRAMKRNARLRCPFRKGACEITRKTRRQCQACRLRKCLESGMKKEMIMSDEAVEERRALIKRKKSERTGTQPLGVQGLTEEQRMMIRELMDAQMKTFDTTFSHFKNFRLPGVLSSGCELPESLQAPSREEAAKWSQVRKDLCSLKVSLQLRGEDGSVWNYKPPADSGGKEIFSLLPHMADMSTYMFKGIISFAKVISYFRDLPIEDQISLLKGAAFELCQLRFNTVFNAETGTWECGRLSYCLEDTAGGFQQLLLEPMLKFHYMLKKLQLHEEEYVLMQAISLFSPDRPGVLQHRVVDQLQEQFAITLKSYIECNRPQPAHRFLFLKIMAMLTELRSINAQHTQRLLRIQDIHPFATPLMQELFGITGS
How it was run: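 Read-out is fluorescence of labelled reporter cDNA fragments separated by capillary electrophoresis after RT-PCR and HpaI digestion. Source: HepG2 cells carrying PXR-GAL4/UAS reporter constructs, treated 24 h; activity fitted upward relative to DMSO.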

[19] = molecular target: human Retinoic Acid Receptor gamma (RARg), RARG (gene 5916) (UniProt P13631); assay: ATG_RARg_TRANS: Attagene TRANS-FACTORIAL HepG2 Assay for human Retinoic Acid Receptor gamma (RARg) (AID 2283009; active = hit-call score of the fitted dose curve at least 0.9, where 1 is the maximum)
human Retinoic Acid Receptor gamma (RARg), RARG (gene 5916), sequence (P13631 whole entry, looked up, the tested form may be a part): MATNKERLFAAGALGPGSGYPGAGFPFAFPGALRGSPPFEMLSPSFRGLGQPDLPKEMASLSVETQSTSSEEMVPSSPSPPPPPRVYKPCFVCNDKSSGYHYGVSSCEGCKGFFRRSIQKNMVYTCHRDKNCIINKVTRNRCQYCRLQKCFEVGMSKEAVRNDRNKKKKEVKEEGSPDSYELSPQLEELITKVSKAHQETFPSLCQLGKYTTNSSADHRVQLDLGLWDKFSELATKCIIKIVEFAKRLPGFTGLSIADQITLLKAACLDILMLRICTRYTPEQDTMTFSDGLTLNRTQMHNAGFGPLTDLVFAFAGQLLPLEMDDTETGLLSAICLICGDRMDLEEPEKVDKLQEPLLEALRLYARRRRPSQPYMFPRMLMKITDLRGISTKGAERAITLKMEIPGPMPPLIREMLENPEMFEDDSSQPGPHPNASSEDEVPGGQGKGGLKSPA
How it was run: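 HepG2, RARg-GAL4 TRANS system, 24 h exposure; reporter mRNA by RT-PCR + CE fluorescence; increase over DMSO.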

[20] = molecular target: human Peroxisome Proliferator-activated Receptor delta (PPARd), PPARD (gene 5467) (UniProt Q03181); assay: ATG_PPARd_TRANS: Attagene TRANS-FACTORIAL HepG2 Assay for human Peroxisome Proliferator-activated Receptor delta (PPARd) (AID 2283002; active = hit-call score of the fitted dose curve at least 0.9, where 1 is the maximum)
human Peroxisome Proliferator-activated Receptor delta (PPARd), PPARD (gene 5467), sequence (Q03181 whole entry, looked up, the tested form may be a part): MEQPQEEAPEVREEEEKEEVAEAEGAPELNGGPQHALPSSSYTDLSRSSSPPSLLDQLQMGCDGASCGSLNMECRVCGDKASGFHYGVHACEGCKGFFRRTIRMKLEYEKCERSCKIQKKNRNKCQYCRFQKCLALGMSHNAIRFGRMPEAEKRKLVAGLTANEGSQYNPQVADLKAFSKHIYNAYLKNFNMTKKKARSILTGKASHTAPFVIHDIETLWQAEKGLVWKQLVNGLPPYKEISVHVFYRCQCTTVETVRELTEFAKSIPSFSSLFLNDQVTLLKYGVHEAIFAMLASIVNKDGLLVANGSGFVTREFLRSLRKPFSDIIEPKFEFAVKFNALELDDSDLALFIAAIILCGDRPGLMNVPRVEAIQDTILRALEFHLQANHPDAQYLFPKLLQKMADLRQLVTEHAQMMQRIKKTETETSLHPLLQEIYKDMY
How it was run: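 Multiplexed trans-activation format: HepG2 liver cells expressing exogenous NR-Gal4 chimeras and GAL4-UAS reporters were exposed for 24 h. Reporter mRNA was detected by RT-PCR with capillary electrophoresis fluorescence; activity fitted as gain of signal relative to DMSO.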

Measured: AC50

C=CCOC(=O)CC(C)C
inactive: [1] | [2] | [3] | [4] | [5] | [6] | [7]

O=C(Cl)C(F)(F)C(F)(F)C(F)(F)C(F)(F)C(F)(F)C(F)(F)F
active: [5] 154 µM | [12] 10.9 µM | [17] 71.1 µM
not listed: [20]
inactive: all other assays above

O=C(O)C(F)(F)C(F)(F)C(F)(F)OC(F)(F)F
active: [12] 61.4 µM
not listed: [15] | [19] | [20]
inactive: all other assays above

Cc1ccc(O)c(-n2nc3ccccc3n2)c1
active: [5] 4.95 µM | [18] 14.6 µM
not listed: [15] | [19] | [20]
inactive: all other assays above

NC(=O)C(F)(F)C(F)(F)C(F)(F)F
not listed: [14] | [15] | [17] | [18] | [19] | [20]
inactive: all other assays above

CO[Si](C)(CCC(F)(F)C(F)(F)C(F)(F)C(F)(F)C(F)(F)C(F)(F)F)OC
not listed: [14] | [15]
inactive: all other assays above

NC(=O)C(F)(F)C(F)(F)C(F)(F)C(F)(F)C(N)=O
not listed: [14] | [15] | [19]
inactive: all other assays above
